{"source": "PubChem BioAssay AID686978", "about": "(National Center for Advancing Translational Sciences (NCATS), 2013)", "note": "The campaign covered roughly 420,000 compounds. About 64,000 (15%) were called active. About 27% were inconclusive and are not listed. The call rests on the fitted dose curve; in most records, active means well fitted inhibition curve with a large enough effect; inconclusive means small, poorly fitted or top-dose-only effect; inactive means flat fitted curve, though single readings scatter. Not all results are given here. Where a call stands in place of a potency, no number is given. Potency means the concentration at half of the fitted maximal effect."}
{"test": "qHTS for Inhibitors of human tyrosyl-DNA phosphodiesterase 1 (TDP1): qHTS in cells in absence of CPT; further: nearly all actives have a fitted effect of over 55% in size", "conditions": "DT40 Tdp1-/- hTDP1 cells, no CPT, ATP luminescence, 48 h; activity change, negative = growth inhibition: at 46.2 µM (top of the series)", "outline": "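Chicken DT40 Tdp1-/- cells complemented with human TDP1, screened without camptothecin (DMSO vehicle only), 400 cells/well. Compounds pin-transferred, cells incubated at 37 °C for at least 48 hr. Growth read as ATP-dependent luminescence (CellTiter-Glo, 30 min at RT).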"}
{"smiles": "O=C(NCCN1CCOCC1)c1cnn(-c2nccc(-c3cccs3)n2)c1C1CC1", "Potency": "inactive"}
{"smiles": "Cc1ccccc1NC(=O)CSc1ccc2nnc(-c3ccccn3)n2n1", "Potency": "inactive"}
{"smiles": "Fc1cccc(Cc2c(-c3cccc(Cl)c3)nc3ccc(Br)cn23)c1", "Potency": "14.6 µM (active)"}
{"smiles": "Cc1c(C(=O)N(C)C)sc2c1c(=O)n(-c1ccc(F)cc1)c(=O)n2CC(=O)N(C)c1ccccc1", "Potency": "inactive"}
{"smiles": "Cc1cc(C(F)(F)F)c(C#N)c(SCC(=O)NC2CC2)n1", "Potency": "inactive"}
{"smiles": "Cc1nn(CC(=O)NCC2CCCO2)c(=O)c2cc3ccccc3n12", "note": "(configuration not stated)", "Potency": "inactive"}
{"smiles": "O=C1C2C3C=CC(C3)C2C(=O)N1c1ccc(S(=O)(=O)Nc2nccs2)cc1", "note": "(configuration not stated)", "Potency": "inactive"}
{"smiles": "CC(C)(C)OC(=O)NNc1c2ccccc2nc2ccccc12", "Potency": "13 µM (active)"}
{"smiles": "Cc1cc(NC(=O)CSc2nnc(-c3ccco3)n2N)no1", "Potency": "inactive"}
{"smiles": "COc1cccc(C(=O)n2ccc(-c3cccs3)n2)c1", "Potency": "inactive"}
{"smiles": "COCCNC(=O)CSc1nc2sccc2c(=O)n1-c1ccccc1", "Potency": "inactive"}
{"smiles": "COc1cc(/C=C2\\SC(=S)N(Nc3ncc(C(F)(F)F)cc3Cl)C2=O)cc(OC)c1OC", "Potency": "inactive"}
{"smiles": "OC(COc1ccc(Br)cc1)CN1CCCC1", "note": "(configuration not stated)", "Potency": "inactive"}
{"smiles": "O=C(Nc1c(Cl)cccc1Cl)C1CCC1", "Potency": "inactive"}
{"smiles": "CSc1nc(N(C)NC(=O)c2cccc(C)c2)c2ccccc2n1", "Potency": "0.0146 µM (active)"}
{"smiles": "O=c1c2c(-c3ccccc3)ccnc2[nH]n1-c1ccccc1", "Potency": "inactive"}
{"smiles": "CCC(C)(C)c1ccc(Oc2ccc(NC(=O)COC(=O)C3=COCCO3)cc2)cc1", "Potency": "25.9 µM (active)"}
{"smiles": "C=CCOC(=O)C1=C(C)NC(SCC(=O)OCC)=C(C#N)C1c1ccc(C)cc1", "note": "(configuration not stated)", "Potency": "inactive"}
{"smiles": "CSC1=NCCN1C(=O)c1ccc(S(=O)(=O)N2CCOCC2)cc1", "Potency": "inactive"}
{"smiles": "COc1ccc(-c2nc3cnccn3c2NC2CCCCC2)cc1-c1cccc(Cl)c1", "Potency": "25.9 µM (active)"}
{"smiles": "CCN1CCN(C(c2ccc(C)cc2)c2c(O)cc(C)n(Cc3ccco3)c2=O)CC1", "note": "(configuration not stated)", "Potency": "inactive"}
{"smiles": "NC(=O)C1(N2CCCCC2)CCN(C(=S)Nc2ccc(Cl)cc2)CC1", "Potency": "inactive"}
{"smiles": "O=C(CSc1nnc(-c2ccc(NS(=O)(=O)c3ccccc3)cc2)o1)NCC1CCCO1", "note": "(configuration not stated)", "Potency": "inactive"}
{"smiles": "COc1ccccc1N1CCN(c2ncnc3sc(C)c(-c4ccccc4)c23)CC1", "Potency": "inactive"}
{"smiles": "C=CC1=C(C(=O)O)N2C(=O)[C@@H](NC(=O)/C(=N/OCC(=O)O)c3csc(N)n3)[C@H]2SC1", "Potency": "inactive"}
{"smiles": "CCOc1ccc(Nc2ncnc3scc(-c4ccc(OC)cc4)c23)cc1", "Potency": "18.4 µM (active)"}
{"smiles": "CCCCC(=O)Nc1ccc(C(=O)NCCCn2ccnc2)cc1", "Potency": "inactive"}
